Measurements: PubChem BioAssay AID1159566 (Broad Institute, 2015)
Potency and affinity values are given separately. The source made the active and inactive calls. No rule for the calls is given here.

test: Dd2 malaria parasite growth inhibition potency – SYBR Green, dry powder samples, dose response (AID 1159566); conditions: P. falciparum Dd2 growth, SYBR Green fluorescence; series mostly up to 19.5 µM

outcome, inactive:
COc1cccc(C#Cc2ccc([C@H]3[C@@H](CO)N(C(=O)c4ccccn4)[C@H]3C#N)cc2)c1, Cc1ccccc1-c1ccccc1[C@H]1[C@@H](C#N)N(C(=O)c2ccccc2)[C@@H]1CO, C[C@@H]1CN([C@H](C)CO)C(=O)c2cccc(NC(=O)c3ccc(-c4nccs4)cc3)c2O[C@H]1CN(C)Cc1ccc(C(F)(F)F)cc1, COc1ccc(S(=O)(=O)Nc2ccc3c(c2)CC(=O)N([C@@H](C)CO)C[C@H](C)[C@H](CN(C)S(=O)(=O)c2ccc(OC)cc2)O3)cc1, O=C(NC[C@@H]1CC[C@H]2[C@H](CN2Cc2cc(-c3ccccc3)on2)O1)c1ccc2c(c1)OCO2
